# High-throughput results: PubChem BioAssay, National Center for Advancing Translational Sciences (NCATS)
# TGFb SMAD3 inh: blocks TGF-b signaling; HepG2 CAGA-GFP TGF-b/SMAD3 reporter, GFP fluorescence, 18 h; TGF-beta stimulated, 500 pg/mL final; Potency, µM (doses to about 46.1 µM), inactives show top-dose activity, negative = inhibition, hits mostly inhibitors; 410,000 tested, 1.2% active; AID 588855; further: potency means the concentration at half of the fitted maximal effect; on the % scale 0 is the no-effect control and ±100 the full control effect; nearly all actives have a fitted effect of over 65% in size
#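 Read-out: total well GFP (ex488/em500-530) summed from mean per-cell fluorescence. Cells: HEPG2 CAGA-GFP, 1% FBS DMEM, 18 h at 37 degrees C with 500 pg/mL final TGF-beta. Unstimulated wells served as the full-inhibition control; stimulated DMSO wells = 0%.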
# ATXN viability: reduces viability in counter-screen for ATXN expression inhibitors. S2 cells (HEK-293 line with an ATXN2-luciferase reporter) viability, CellTiter-Fluor protease fluorescence, 24 h. Potency, µM (series often up to 56.7 µM), hits mostly cytotoxic. 400,000 tested, 0.49% active. AID 651635; further: potency means the concentration at half of the fitted maximal effect; nearly all actives have a fitted effect of over 40% in size
# ATXN2 expr inh: inhibitors of ATXN2 expression; Potency, µM (doses to about 57 µM), for the others: top-dose activity change, negative = inhibition, hits mostly inhibitors; HEK-293 ATXN2-luciferase reporter, luminescence, 24 h; 360,000 tested, 0.72% active; AID 1745845; further: potency means the concentration at half of the fitted maximal effect; on the % scale 0 is the no-effect control and ±100 the full control effect; nearly all actives have a fitted effect of over 55% in size
#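 ATXN2-luciferase reporter cells (luciferase flanked by upstream and downstream ATXN2 gene portions) were treated 24 h at 37 °C with compounds at up to 57 uM. SteadyGlo luminescence gave expression; GF-AFC fluorescence gave viability.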
# D3 ag: D3 dopamine receptor (human) agonism. max activation, %. P35462. AID 652048. D3R DiscoveRx beta-arrestin cells, luminescence, 90 min. 410,000 tested, 0.58% active; in the data active means max activation above about 30%; further: 0% is about no effect
# Target sequence (P35462 whole entry, looked up): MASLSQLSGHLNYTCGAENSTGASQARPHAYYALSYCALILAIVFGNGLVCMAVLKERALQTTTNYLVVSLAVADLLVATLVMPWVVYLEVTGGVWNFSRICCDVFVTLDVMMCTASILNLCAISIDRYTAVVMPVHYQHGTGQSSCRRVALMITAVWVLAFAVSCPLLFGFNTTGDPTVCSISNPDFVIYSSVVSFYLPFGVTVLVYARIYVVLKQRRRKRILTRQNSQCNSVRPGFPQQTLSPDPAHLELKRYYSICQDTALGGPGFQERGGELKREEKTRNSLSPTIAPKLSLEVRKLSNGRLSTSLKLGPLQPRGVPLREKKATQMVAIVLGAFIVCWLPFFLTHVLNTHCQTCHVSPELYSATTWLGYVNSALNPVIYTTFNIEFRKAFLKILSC
#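 Agonist-mode cell screen: cells plated at 1500/well and incubated overnight at 37 °C, then exposed to library compounds for 90 min at 37 °C. Detection reagent was added for 30–60 min at room temperature, and luminescence was read.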
# D3 antag: D3 dopamine receptor (human) antagonism; P35462; 360,000 tested, 2.5% active; max response, negative = inhibition, %; D3R cells, DiscoveRx beta-arrestin luminescence, antagonist mode; stronger effect = lower value; in the data active means max response below about -50%; inconclusive means no clear call, values can overlap the other calls; further: on the % scale 0 is the no-effect control and ±100 the full control effect
#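 Cells expressing the human receptor were seeded at 1500 cells/well, incubated overnight at 37 degrees C in 5% CO2, then exposed to library compounds with dopamine controls for 90 minutes at 37 degrees C before luminescent detection.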
# HepG2 viability: HepG2 cytotoxicity, counter-screen for TGF-b inhibitors. 410,000 tested, 0.76% active. HepG2 CAGA-GFP viability, ATP luminescence, 18 h. AID 588856. Potency, µM (highest dose often 46.1 µM), for the others: top-dose activity change, negative = cytotoxicity, actives largely listed as cytotoxic; further: potency means the concentration at half of the fitted maximal effect
#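 CellTiter-Glo luminescence gave cytotoxicity after 18 hours at 37 degrees C. The cells were HepG2 CAGA-GFP in 1% FBS DMEM, stimulated with 500 pg/mL TGF-beta after compound addition. %Activity was normalised to no-cell wells (complete cell-killing) and DMSO (no toxicity), and curves were fitted and classified.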
# Numbers without * were called inactive; i = inactive; u = inconclusive; x = not tested or not shown; [ ] = dose if it differs, or a comment. Hits are enriched below; roughly 4.8% of the tested compounds scored in any of these assays. Unless noted, the call rests on the fitted dose curve; in most records, active means well fitted curve in the direction sought with a large enough effect; inconclusive means small, poorly fitted or top-dose-only effect, or another doubt; inactive means no such curve, though single readings can be large; an effect the other way counts as inactive or inconclusive.
SMILES,TGFb SMAD3 inh,ATXN viability,ATXN2 expr inh,D3 ag,D3 antag,HepG2 viability
CCOC(=O)C1CCCN(Cc2ccc3c(c2)OCO3)C1 (stereo not given),-30%,i,-13%,-32,-100*,-7%
COc1ccc(NC(=O)C2Cc3c(-c4cccc(C(N)=O)c4)ccnc3O2)cc1OC (stereo not given),43%,i,-14%,39*,0,-22%
COc1ccc(S(=O)(=O)NCCc2sc(-c3cccnc3)nc2C)cc1,12%,i,7%,2,x,-2%
O=C(N/N=C/c1ccc(F)cc1)c1cc(-c2ccccn2)nc2ccccc12,3%,i,2%,-8,2,-2%
CC(C)(C)OC(=O)NCCCCCNC(=O)c1nc[nH]c1C(=O)NCC(=O)OCc1ccccc1,-6%,u,-27%,27,110,-12%
O=C(c1ccc(Br)cc1)C(CN1CCOCC1)c1ccccc1 (stereo not given),11µM*,x,27µM*,-43,-88*,-95%
COc1ccc(-c2c(-c3ccccc3OC)sc3ccccc23)cc1C=O,u,i,9%,-2,-60*,-5%
CCOC(=O)c1sc(=S)n(Cc2ccccc2)c1C,3%,u,-21%,-4,5,-40%
CCOc1ccc2nc(NC(=O)CS(=O)(=O)c3ccc(Cl)cc3)sc2c1,0%,x,x,29,x,-62%
COC(=O)c1cc(COc2ccc3ccc(=O)oc3c2)c(C)o1,8%,i,2%,-5,-68*,-21%
CCCCn1cc(S(=O)(=O)c2ccc(CC)cc2)c(=O)c2cc(F)c(N3CCCC(C)C3)cc21 (stereo not given),-8%,x,x,5,x,-19%
CN(C1=C(NC(=O)c2ccccc2)C(=O)c2ccccc2C1=O)C1CCS(=O)(=O)C1 (stereo not given),18µM*,32µM*,u,-13,-54*,18µM*
Cc1ccc(C)n1-c1ccc(C(=O)NC2CCN(Cc3ccccc3)CC2)cc1,10%,i,-31%,-49,-52*,-5%
O=C(NCC(c1ccco1)N1CCCC1)c1ccc(Cl)cc1 (stereo not given),-3%,i,5%,-2,-67*,-9%
OC(CN1c2ccccc2Sc2ccccc21)Cn1nnc2ccccc21 (stereo not given),0%,u,-11%,2,14,18µM*
O=C(CCS(=O)(=O)c1ccccc1)Nc1ncc([N+](=O)[O-])s1,16µM*,i,-5%,-5,-23,-58%
O=S(=O)(c1ccc(OCC(O)CN2CCN(c3ccccc3)CC2)cc1)N1CCOCC1 (stereo not given),-4%,i,-11%,43*,0,-3%
O=C(Nc1ccccc1C(=O)NCCCN1CCOCC1)c1ccc(Cl)cc1,9%,i,1%,-18,-54*,11%
O=C(CSc1nccn1-c1ccc(F)cc1)Nc1ccc(OC(F)(F)F)cc1,-21%,x,x,4,x,-22%
Cc1cc(C)c2c(c1)c(C)cc1nnc(SCC(=O)c3ccccc3)n12,-7%,x,x,3,x,2%
Cc1nc(N2CCN(C)CC2)c2sc(=S)n(-c3ccccc3)c2n1,21%,i,0%,-6,-14,-11%
COc1ccc(CNC[C@H]2O[C@@H](n3ccc(=O)[nH]c3=O)[C@H](O)[C@@H]2O)cc1OC,-10%,i,-6%,-6,-59*,-21%
CCn1ccc2cc(S(=O)(=O)N3CCCN(C(=O)NCCOC)CC3)ccc21,-7%,i,-1%,2,x,2%
CCCC[C@@H]1CNCCN1CCc1cc(C(F)(F)F)cc(C(F)(F)F)c1,u,35µM*,u,-26,37,-115%
CC(C)Cc1nc2cc(NS(=O)(=O)N(C)C)cc(C(=O)N3CC4(C)CC3CC(C)(C)C4)c2n1C (stereo not given),x,i,x,x,x,x
SMILES,TGFb SMAD3 inh,ATXN viability,ATXN2 expr inh,D3 ag,D3 antag,HepG2 viability
COc1ccc(CCNc2nc3cc(OC)c(OC)cc3c3nc(-c4cccnc4)nn23)cc1OC,-13%,x,x,-11,x,7%
CCCCNC(=O)C(CC)n1c(SCc2cccc(F)c2)nc2ccncc21 (stereo not given),-2%,x,x,x,x,0%
CCOc1ccc2[nH]c(=O)c(C(c3nnnn3C3CCCCC3)N3CCN(CC)CC3)cc2c1 (stereo not given),-26%,u,1%,-16,8,-12%
COc1ccc(C(=O)Nc2ccc(OCC(F)(F)C(F)F)c(C(F)(F)F)c2)cc1OC,u,i,-31%,7,29,3%
COc1ccc(CCC(C)N2CCC(Oc3ccc(C(=O)N4CCCC4)cc3)CC2)cc1 (stereo not given),u,i,-7%,-23,-20,62%
O=C(c1ccc(COc2ccc3ccccc3c2)o1)N1N=C(C(F)F)CC1(O)C(F)F (stereo not given),11µM*,i,-26%,9,12,-108%
Cc1cc(SCc2sc(-c3ccc(C(F)(F)F)cc3)nc2C)ccc1OCC(=O)O,x,x,27%,x,x,x
CN(C(=S)Nc1ccccc1F)C1(c2ccccc2Cl)CCCCC1=O (stereo not given),-13%,i,-7%,30*,7,2%
Cc1ccc(C(=O)/C=C\C(=O)c2ccc(C)cc2)cc1,u,i,-10%,-4,1,-47%
COCCNCCCOc1ccc(Br)cc1Cl,8%,i,-18%,-24,-78*,-27%
Cc1ccc(/C=C2\SC(=S)N(/N=C/c3cc([N+](=O)[O-])ccc3O)C2=O)o1,-3%,u,-2%,-4,-75*,-4%
COc1cnc(-c2ccccn2)nc1Sc1ccccc1,-19%,i,-20%,-24,0,-9%
O=C(NCc1ccccc1)c1ccc(N2CCC3(CC2)CC(c2ccccc2)=NO3)c([N+](=O)[O-])c1,u,i,2%,9,1,-12%
COC1=C2C[C@H](C)C[C@H](OC)[C@@H](O)[C@@H](C)C=C(C)[C@H](OC(N)=O)[C@@H](OC)C=CC=C(C)C(=O)NC(=CC1=O)C2=O,u,x,x,x,x,-41%
COc1ccc(C(=O)Nc2ccc(C)cn2)c(OC)c1,4%,i,3.2µM*,2,-14,-36%
COc1cccc(-c2ccc(O)c(CNCc3cccc(OC)c3OC)c2)n1,x,i,x,x,x,x
Cc1ccc(C(=O)Nc2onc3c2CCCC3)cc1,-18%,u,7.9µM*,7,x,-32%
COc1ccccc1-c1ccnc(-n2ncc(C(=O)N[C@H]3CCCCNC3=O)c2C2CC2)n1,x,i,x,x,x,x
O=c1cc(CN2CCOCC2)c2ccccc2o1,4%,i,9%,43*,21,9%
CC(C)NCCCC1(C(N)=O)c2ccccc2-c2ccccc21,x,i,3%,x,x,x
Cc1cccc(C2=NN(c3ccccc3)[C@@H](C(=O)N3CCOC3=O)[C@@H]2c2ccc(Cl)cc2)c1,u,x,7%,2,u,-21%
